Reference: PubChem BioAssay AID1159580 (chemical genetic matrix, 2015)
Several values for one entry are separate records, joined by “and”; a condition that tells them apart may be missing. Identical values can stand only once. Hit rate of the full screen: of about 5,500 compounds, about 2,000 (36%) were called active. Another 18% or so got no clear call; they are omitted. Cut-off read from the data, not from the text of the source: active = normalized growth mostly below about 0.91 (no sharp cut-off); inconclusive = no clear call, values can overlap the other calls; inactive = mostly above about 0.92. This is one part of the list.

Test: chemical genetic growth profiling, strain panel (AID 1159580);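 note: tested at 20 µM; growth read once vehicle control cultures reached saturation at 30 °C; 1 = growth at the plate median or of vehicle wells; lower values mean less growth of the strain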
Details: S. cerevisiae deletion strains, growth OD

Measured: normalized growth

O=C1CCCC2C3CC(CN12)[C@@H]1CCCCN1C3 (stereo not given in full)
inactive: locus YAL013W, strain DEP1, stronger effect = lower value 1.02 | locus YAL021C, strain ccr4, stronger effect = lower value 0.988 | locus YAL026C, strain drs2, stronger effect = lower value 1.01 | locus YAL030W, strain snc1, stronger effect = lower value 0.995 | locus YBL061C, strain skt5, stronger effect = lower value 0.995 | locus YBR009C, strain hhf1, stronger effect = lower value 0.999 | locus YBR021W, strain FUR4, stronger effect = lower value 1.04 | locus YBR023C, strain chs3, stronger effect = lower value 1 | locus YBR171W, strain sec66, stronger effect = lower value 0.992 | locus YBR229C, strain ROT2, stronger effect = lower value 0.985 | locus YBR231C, strain swc5, stronger effect = lower value 0.996 | locus YBR279W, strain paf1, stronger effect = lower value 1 | locus YCL011C, strain gbp2, stronger effect = lower value 0.995 | locus YCL016C, strain dcc1, stronger effect = lower value 0.993 | locus YCL029C, strain bik1, stronger effect = lower value 0.982 | locus YCL061C, strain MRC1, stronger effect = lower value 0.998 | locus YCL069W, strain vba3, stronger effect = lower value 0.999 | locus YCR088W, strain abp1, stronger effect = lower value 0.987 | locus YDL005C, strain med2, stronger effect = lower value 0.991 | locus YDL035C, strain GPR1, stronger effect = lower value 1.02 | locus YDL040C, strain nat1, stronger effect = lower value 0.991 | locus YDL074C, strain BRE1, stronger effect = lower value 1 | locus YDL101C, strain DUN1, stronger effect = lower value 0.988 | locus YDL134C, strain PPH21, stronger effect = lower value 0.993 | locus YDL185W, strain tfp1, stronger effect = lower value 0.984 | locus YDL192W, strain arf1, stronger effect = lower value 0.987 | locus YDR001C, strain nth1, stronger effect = lower value 1 | locus YDR069C, strain doa4, stronger effect = lower value 1.01 | locus YDR101C, strain arx1, stronger effect = lower value 0.988 | locus YDR137W, strain rgp1, stronger effect = lower value 1.01 | locus YDR159W, strain sac3, stronger effect = lower value 0.987 | locus YDR162C, strain NBP2, stronger effect = lower value 1.01 | locus YDR195W, strain ref2 0.981 | locus YDR297W, strain sur2, stronger effect = lower value 0.993 | locus YDR318W, strain mcm21, stronger effect = lower value 1 | locus YDR334W, strain swr1, stronger effect = lower value 1.02 | locus YDR335W, strain msn5, stronger effect = lower value 0.998 | locus YDR388W, stronger effect = lower value 0.997 | locus YDR392W, strain spt3, stronger effect = lower value 0.927 | locus YDR502C, strain sam2, stronger effect = lower value 0.989 | locus YEL003W, strain gim4, stronger effect = lower value 1 | locus YEL037C, strain rad23, stronger effect = lower value 1.01 | locus YEL061C, strain CIN8 (second series), stronger effect = lower value 0.998 | locus YEL061C, strain CIN8, stronger effect = lower value 0.997 | locus YER015W, strain faa2, stronger effect = lower value 1.01 | locus YER016W, strain bim1, stronger effect = lower value 0.995 | locus YER110C, stronger effect = lower value 0.977 | locus YER111C, strain swi4, stronger effect = lower value 0.998 | locus YER155C, strain BEM2 (second series), stronger effect = lower value 1.02 | locus YER155C, strain BEM2, stronger effect = lower value 0.98 | locus YER167W, strain BCK2, stronger effect = lower value 1.01 | locus YFR010W, strain ubp6, stronger effect = lower value 1 | locus YGL078C, strain dbp3, stronger effect = lower value 0.995 | locus YGL086W, strain mad1, stronger effect = lower value 1 | locus YGL167C, strain pmr1, stronger effect = lower value 0.991 | locus YGL173C, strain kem1, stronger effect = lower value 0.979 | locus YGL227W, strain vid30, stronger effect = lower value 1 | locus YGL240W, strain doc1, stronger effect = lower value 1 | locus YGL248W, strain PDE1, stronger effect = lower value 0.995 | locus YGL253W, strain hxk2, stronger effect = lower value 1 | locus YGR078C, strain PAC10, stronger effect = lower value 1.01 | locus YGR135W, strain pre9, stronger effect = lower value 1 | locus YGR229C, strain SMI1, stronger effect = lower value 1.02 | locus YGR252W, strain gcn5, stronger effect = lower value 1 | locus YHR013C, strain ard1, stronger effect = lower value 0.984 | locus YHR027C, strain rpn1, stronger effect = lower value 0.988 | locus YHR030C, strain SLT2, stronger effect = lower value 0.993 and 0.983 | locus YHR079C, strain IRE1 (second series), stronger effect = lower value 1 | locus YHR079C, strain IRE1, stronger effect = lower value 1.01 | locus YHR094C, strain hxt1, stronger effect = lower value 0.982 | locus YHR129C, strain ARP1, stronger effect = lower value 0.983 | locus YHR142W, strain chs7, stronger effect = lower value 0.996 | locus YHR200W, strain rpn10, stronger effect = lower value 0.997 | locus YIL066C, strain RNR3, stronger effect = lower value 1 | locus YIL073C, strain SPO22, stronger effect = lower value 1.02 | locus YIL125W, strain kgd1, stronger effect = lower value 0.994 | locus YIR030C, strain dcg1, stronger effect = lower value 0.993 | locus YJL092W, strain hpr5, stronger effect = lower value 1 | locus YJL095W, strain BCK1 (second series), stronger effect = lower value 0.99 | locus YJL095W, strain BCK1, stronger effect = lower value 0.983 and 0.957 | locus YJL115W, strain asf1, stronger effect = lower value 0.989 | locus YJL129C, strain trk1, stronger effect = lower value 0.99 | locus YJL134W, strain LCB3, stronger effect = lower value 0.997 | locus YJL154C, strain vps35, stronger effect = lower value 0.993 | locus YJL164C, strain tpk1, stronger effect = lower value 1 | locus YJL166W, strain qcr8, stronger effect = lower value 0.989 | locus YJL168C, strain set2, stronger effect = lower value 1 | locus YJL187C, strain SWE1 (second series), stronger effect = lower value 0.987 | locus YJL187C, strain SWE1, stronger effect = lower value 0.996 | locus YJR043C, strain POL32, stronger effect = lower value 1.04 | locus YJR066W, strain TOR1, stronger effect = lower value 0.992 | locus YKL009W, strain mrt4, stronger effect = lower value 0.974 | locus YKL068W, stronger effect = lower value 0.99 | locus YKL085W, strain MDH1 (second series), stronger effect = lower value 1.01 | locus YKL085W, strain MDH1, stronger effect = lower value 1.01 | locus YKL160W, strain elf1, stronger effect = lower value 0.982 | locus YKR001C, strain vps1, stronger effect = lower value 1.01 | locus YKR026C, strain gcn3, stronger effect = lower value 0.99 | locus YKR091W, strain srl3, stronger effect = lower value 1 | locus YLL001W, strain dnm1, stronger effect = lower value 0.979 | locus YLL026W, stronger effect = lower value 0.989 | locus YLL041C, strain sdh2, stronger effect = lower value 1 | locus YLR027C, strain aat2, stronger effect = lower value 0.99 | locus YLR039C, strain RIC1, stronger effect = lower value 1.04 | locus YLR058C, strain SHM2, stronger effect = lower value 0.992 | locus YLR102C, strain apc9, stronger effect = lower value 0.992 | locus YLR113W, strain HOG1, stronger effect = lower value 0.977 | locus YLR221C, strain rsa3, stronger effect = lower value 0.981 | locus YLR258W, strain gsy2, stronger effect = lower value 0.999 | locus YLR262C, strain YPT6 (second series), stronger effect = lower value 0.986 | locus YLR262C, strain YPT6, stronger effect = lower value 1.04 | locus YLR268W, strain sec22, stronger effect = lower value 0.979 | locus YLR320W, strain mms22, stronger effect = lower value 0.979 | locus YLR330W, strain CHS5, stronger effect = lower value 1.01 | locus YLR342W, strain FKS1 (second series), stronger effect = lower value 1.01 | locus YLR342W, strain FKS1, stronger effect = lower value 1.01 | locus YLR357W, strain rsc2, stronger effect = lower value 0.979 | locus YLR370C, strain arc18, stronger effect = lower value 1 | locus YLR371W, strain rom2, stronger effect = lower value 0.984 | locus YLR384C, strain iki3, stronger effect = lower value 1.01 | locus YLR418C, strain cdc73, stronger effect = lower value 1.02 | locus YML016C, strain PPZ1, stronger effect = lower value 0.978 | locus YML032C, strain rad52, stronger effect = lower value 1 | locus YML120C, strain ndi1, stronger effect = lower value 0.996 | locus YML124C, strain tub3, stronger effect = lower value 0.991 | locus YMR058W, strain fet3, stronger effect = lower value 1.01 | locus YMR078C, strain ctf18, stronger effect = lower value 0.991 | locus YMR125W, strain sto1, stronger effect = lower value 0.975 | locus YMR129W, stronger effect = lower value 0.995 | locus YMR205C, strain PFK2, stronger effect = lower value 0.978 | locus YMR223W, strain ubp8, stronger effect = lower value 0.995 | locus YMR231W, strain pep5, stronger effect = lower value 0.999 | locus YMR307W, strain GAS1, stronger effect = lower value 1.06 | locus YNL067W, strain RPL9B, stronger effect = lower value 0.993 | locus YNL071W, strain lat1, stronger effect = lower value 0.997 | locus YNL153C, strain GIM3, stronger effect = lower value 0.993 | locus YNL183C, strain NPR1, stronger effect = lower value 0.967 | locus YNL209W, strain ssb2, stronger effect = lower value 1 | locus YNL233W, strain BNI4, stronger effect = lower value 0.998 | locus YNL248C, strain rpa49, stronger effect = lower value 0.993 | locus YNL250W, strain rad50, stronger effect = lower value 0.984 | locus YNL271C, strain bni1, stronger effect = lower value 0.991 | locus YNL298W, strain CLA4, stronger effect = lower value 1 | locus YNL307C, strain MCK1, stronger effect = lower value 0.985 | locus YNL322C, strain KRE1 (second series), stronger effect = lower value 0.979 | locus YNR049C, strain mso1, stronger effect = lower value 0.994 | locus YNR052C, strain pop2, stronger effect = lower value 0.993 | locus YOL006C, strain TOP1, stronger effect = lower value 0.968 | locus YOL012C, strain htz1 2.29 | locus YOL147C, strain pex11, stronger effect = lower value 0.992 | locus YOR001W, strain rrp6, stronger effect = lower value 1.03 | locus YOR061W, strain CKA2, stronger effect = lower value 0.988 | locus YOR069W, strain VPS5, stronger effect = lower value 0.982 | locus YOR070C, strain gyp1, stronger effect = lower value 1.02 | locus YOR080W, strain dia2, stronger effect = lower value 0.986 | locus YOR083W, strain WHI5, stronger effect = lower value 0.973 | locus YOR106W, strain vam3, stronger effect = lower value 1 | locus YOR136W, strain idh2, stronger effect = lower value 0.985 | locus YOR144C, strain elg1, stronger effect = lower value 0.998 | locus YOR184W, strain ser1, stronger effect = lower value 0.991 | locus YOR231W, strain MKK1, stronger effect = lower value 1.01 | locus YOR265W, strain rbl2, stronger effect = lower value 1 | locus YOR270C, strain vph1, stronger effect = lower value 1.03 | locus YOR290C, strain snf2, stronger effect = lower value 0.975 | locus YOR316C, strain cot1, stronger effect = lower value 0.993 | locus YPL051W, strain arl3, stronger effect = lower value 0.993 | locus YPL078C, strain atp4, stronger effect = lower value 0.997 | locus YPL106C, strain sse1, stronger effect = lower value 0.968 | locus YPL240C, strain hsp82, stronger effect = lower value 0.999 | locus YPL256C, strain CLN2, stronger effect = lower value 1.01 | locus YPR119W, strain clb2, stronger effect = lower value 0.999 | locus YPR141C, strain kar3, stronger effect = lower value 0.982 | locus YPR163C, strain tif3, stronger effect = lower value 0.996 | locus YPR167C, strain met16, stronger effect = lower value 0.995 | strain wtn01, stronger effect = lower value 0.967
